According to PMC4336329 (PLoS ONE, 2015):
In all, about 310,000 compounds went through this assay and about 14,000 (4.5%) showed an effect of 50% or more. The effect is printed as a negative number. Only a selection was taken, and strong results are over-represented in it overall.

The compounds below were run against human ether-à-go-go-related gene (hERG) potassium channel (human, UniProt Q12809) (assay: primary screen, population patch clamp on CHO cells stably expressing hERG; higher = less effect of the substance).
human ether-à-go-go-related gene (hERG) potassium channel, sequence (Q12809 whole entry, looked up): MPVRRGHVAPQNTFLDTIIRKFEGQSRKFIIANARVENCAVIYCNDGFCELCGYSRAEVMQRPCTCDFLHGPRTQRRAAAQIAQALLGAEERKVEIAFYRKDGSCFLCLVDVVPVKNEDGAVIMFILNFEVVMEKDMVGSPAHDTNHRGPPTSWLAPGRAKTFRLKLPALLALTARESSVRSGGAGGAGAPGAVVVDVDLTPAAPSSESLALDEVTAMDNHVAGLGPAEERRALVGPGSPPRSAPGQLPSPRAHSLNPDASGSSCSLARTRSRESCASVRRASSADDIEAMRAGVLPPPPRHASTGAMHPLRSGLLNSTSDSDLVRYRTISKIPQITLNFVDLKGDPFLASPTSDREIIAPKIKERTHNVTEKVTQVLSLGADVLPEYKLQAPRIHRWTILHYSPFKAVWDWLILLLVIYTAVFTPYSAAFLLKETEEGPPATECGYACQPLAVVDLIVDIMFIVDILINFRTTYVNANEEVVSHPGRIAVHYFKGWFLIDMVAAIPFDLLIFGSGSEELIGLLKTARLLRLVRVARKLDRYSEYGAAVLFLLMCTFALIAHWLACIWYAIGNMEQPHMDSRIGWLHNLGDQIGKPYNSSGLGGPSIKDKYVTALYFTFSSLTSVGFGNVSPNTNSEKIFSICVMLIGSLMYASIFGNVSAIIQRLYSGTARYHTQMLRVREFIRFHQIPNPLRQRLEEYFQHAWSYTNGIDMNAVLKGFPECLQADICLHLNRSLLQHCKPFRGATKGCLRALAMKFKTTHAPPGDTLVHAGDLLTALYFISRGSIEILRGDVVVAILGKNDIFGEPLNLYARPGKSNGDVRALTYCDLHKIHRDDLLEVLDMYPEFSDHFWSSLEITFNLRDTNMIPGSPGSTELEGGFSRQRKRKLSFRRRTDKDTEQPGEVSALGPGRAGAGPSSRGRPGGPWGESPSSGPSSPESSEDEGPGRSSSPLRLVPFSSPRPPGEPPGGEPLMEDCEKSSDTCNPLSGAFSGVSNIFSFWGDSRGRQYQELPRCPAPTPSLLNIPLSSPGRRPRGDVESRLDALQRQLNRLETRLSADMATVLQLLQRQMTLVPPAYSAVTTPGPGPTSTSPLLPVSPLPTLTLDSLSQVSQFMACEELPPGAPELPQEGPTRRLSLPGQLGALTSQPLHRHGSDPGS
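Further: peak tail current of the secondary pulse compared with the same well before compound.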

Row | Structure (SMILES) | hERG current change (%, negative = inhibition) at 10uM [%]
1 | COC(=O)CCSc1cc(NCCOC(C)=O)c([N+](=O)[O-])c2nonc12 | -25.6
2 | CCn1c(=O)c(CCC(=O)N2CCN(c3ccccn3)CC2)c(C)c2c(C)nn(-c3ccccc3)c21 | -17.8
3 | CCCN(CC(=O)Nc1ccccc1C)C(=O)/C=C/c1ccc(OCC)c(OC)c1 | -46.7
4 | O=C(COC(=O)C1CC(=O)N(CCc2ccccc2)C1)c1ccc[nH]1 (stereo not shown) | -41.8
5 | CCOC(=O)c1sc2ncnc(OC)c2c1C | 13.3
6 | Cc1cc(CNC(=O)CCc2nnc(CCCCc3ccccc3)o2)nn1C | 38.1
7 | CCC(=O)N1CCN(c2ccccc2NC(=O)Cc2ccccc2)CC1 | -29.1
8 | Cc1cc(OCCN2CCC(Cc3ccccc3)CC2)ccc1[N+](=O)[O-].O=C(O)C(=O)O | -79.1
9 | CN(C(=O)/C=C/c1ccccc1)C1CCS(=O)(=O)C1 (stereo not shown) | -0.518
10 | CCn1c(-c2ccccc2)c[nH]c1=S | 15.4
11 | O=C(NC1CCN(Cc2ccccc2)CC1)C1CCN(S(=O)(=O)c2ccccc2)CC1 | -28.8
12 | Br.CC(C)(C)C(=O)Cn1c(=N)n(Cc2ccccc2Cl)c2ccccc21 | -49.2
13 | CC1(C)CC(=O)C=C(Nc2ccccc2NC(=O)c2cnccn2)C1 | -64.7
14 | CC(=O)N1CCN(C(=O)CSc2cc(C)c(Br)cc2C)CC1 | 3.18
15 | COc1ccc(CCN(C)C(=O)c2ccc(COc3ccccc3)o2)cc1OC | -3.91
16 | Fc1ccc2[nH]c3c(NCc4ccccc4)ncnc3c2c1 | 10.5
17 | COc1cc2oc(=O)cc(C)c2c(OC)c1OC | 17.9
18 | CCN1CCN(c2nc3c(C)cccn3c(=O)c2/C=C(\C#N)S(=O)(=O)c2ccc(C)cc2)CC1 | -62.9
19 | Cl.NC1=NC2(CCCCC2)N(c2cccc(Cl)c2)C(N)=N1 | 27.9
20 | O=C(NCc1ccccc1)/C(=C\c1ccc(O)cc1)NC(=O)c1ccco1 | -20.7
21 | COc1ccc(/C=C2\SC(=S)N(CCC(=O)NCCCn3ccnc3)C2=O)cc1 | -28.5
22 | N#Cc1c(NC(=O)CSc2ncccn2)oc(-c2ccccc2)c1-c1ccccc1 | 25.2

Row | Structure (SMILES) | hERG current change (%, negative = inhibition) at 10uM [%]
23 | CN(Cc1cccc(Cl)c1)C(=O)C1CCN(C(=O)Nc2ccccc2)CC1 | -55.9
24 | O=C(OCC(=O)N1CCN(C(=O)c2ccco2)CC1)c1ccccc1 | 10.4
25 | Br.Cc1ccc(Cn2c(=N)n(CC(=O)c3ccccc3)c3ccccc32)cc1 | -72.2
26 | Cn1ncc(Cl)c(Oc2ccc(Cl)cc2)c1=O | -17
27 | COc1ccc(Cc2noc(CN3CCN(C4CCc5ccccc5C4)CC3)n2)cc1OC (stereo not shown) | -68.8
28 | CCOc1ccc(S(=O)(=O)N2CCN(CC(O)COc3cccc([N+](=O)[O-])c3)CC2)cc1 (stereo not shown) | -65.5
29 | O=S(=O)(c1ccc(S(=O)(=O)n2cnc3ccccc32)cc1)N1CCCCCC1 | 3.15
30 | CCN1CCCC1CNC(=O)c1ccc(Sc2ccccc2Cl)c([N+](=O)[O-])c1 (stereo not shown) | -64.1
31 | O=C(CSc1nnc(Cc2ccccc2)o1)Nc1ccc2c(c1)OCO2 | 10.5
32 | O=C(NCCC1=CCCCC1)C1CCN(c2nc3ccccc3o2)CC1 | -13.9
33 | Cc1cccc(N2CC(C(=O)Nc3nnc(SCCN4CCOCC4)s3)CC2=O)c1 (stereo not shown) | 0.559
34 | Cc1ccccc1NC(=S)NC(C)C(c1ccccc1)N1CCN(C)CC1 (stereo not shown) | -12.5
35 | CCN1CCN(C(=O)c2ccccc2N(C)S(=O)(=O)c2ccc(C)cc2)CC1 | 2.03
36 | Cc1c(NC(=O)CSc2nnc3c4ccccc4n(CCc4ccccc4)c3n2)c(=O)n(-c2ccccc2)n1C | -27.2
37 | O=C(c1cccc(NS(=O)(=O)c2ccc(F)c(F)c2)c1)N1CCN(Cc2ccccc2)CC1 | -26.8
38 | O=[N+]([O-])c1ccc(N2CCN(c3ccccc3Cl)CC2)cn1 | -34.3
39 | Clc1ccc(-c2nnc(SCc3ccon3)o2)c(Cl)c1 | -33.9
40 | CN(C)CCN(C(=O)c1ccc2c(c1)OCCO2)c1nc2cc3c(cc2s1)OCO3.Cl | -41.9
41 | CC1CCCCC1NC(=O)Cn1cc([N+](=O)[O-])ccc1=O (stereo not shown) | 7.67
42 | CCCn1c(CN2CCN(C(=O)OCC)CC2)nc2cc(NC(C)=O)ccc21 | 12.8
43 | CCOC(=O)c1cc(-c2ccc3c(c2)OCCO3)nc2c1c(C)nn2CCC#N | 3.85
